Assay results published in PubChem BioAssay AID449762 (Southern Research Specialized Biocontainment Screening …, 2010).
Hit rate of the full screen: of about 330,000 compounds, about 1,900 (0.58%) were called active. Another 4% or so got no clear call; they are omitted. Cut-off read from the data, not from the text of the source: inconclusive = inhibition above about 70% without an active follow-up result; inactive = below that. A selection follows. Results with a measured potency or affinity are listed apart.

Assay: M. tuberculosis growth inhibition, HTS (AID 449762);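 note: bacterial growth assessed after seven days of incubation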
Conditions: M. tuberculosis H37Rv growth inhibition, 7H9 media; at 25 µM; active compounds read high
In the case of `CCOc1ccc(CNC(=O)C2CCCN(S(=O)(=O)N3CC(C)CC(C)C3)C2)cc1OC` (stereo not given), the inhibition is reported as -1.45% (inactive).
In the case of `COC(OC)c1ccnc(-c2ccc(OC(=O)c3ccccc3)cc2)n1`, the inhibition is reported as 57% (inactive).
For `COC(OC)c1ccnc(-c2ccc(OC(C)=O)cc2)n1`, the inhibition was 0.19% (inactive).
For `CCC[N+](CC#Cc1ccccc1)(CCC)CC(=O)OC`, the inhibition was 0.57% (inactive).
In the case of `Cc1occc1-c1nnc(SCC(=O)NC2CC2)n1C(C)C`, the inhibition is reported as 6.3% (inactive).
In the case of `CCOCCn1c(=O)c2c(nc3n2CCCN3Cc2ccccc2)n(C)c1=O`, the inhibition is reported as 4.47% (inactive).
For `CCCC(O)(c1ccc(CC)cc1)C(CN1CCOCC1)c1ccccc1` (stereo not given), the inhibition was 9.99% (inactive).
With `CCOC(=O)CSc1nc2ccsc2c(=O)n1C1CCN(C(=O)OCC)CC1` the inhibition was 39.3% (inactive).
In the case of `CCOC(=O)N1CCC(n2c(SCC(=O)c3ccccc3)nc3ccsc3c2=O)CC1`, the inhibition is reported as -5.37% (inactive).
In the case of `COc1ccc(/C=N/NC(=O)c2cccc(C(=O)N/N=C/c3ccc(OC)cc3)n2)cc1`, the inhibition is reported as -1.47% (inactive).
With `O=C(CN1C(=O)COc2ccccc2C1=O)c1ccc2c(c1)OCCO2` the inhibition was 4.6% (inactive).
For `O=C(OC(C(=O)c1c[nH]c2ccccc12)c1ccccc1)c1cnccn1` (stereo not given), the inhibition was 1.97% (inactive).
With `Nc1nnnn1/N=C/c1ccccc1` the inhibition was -0.26% (inactive).
For `Nc1nnnn1/N=C/C=C/c1ccccc1`, the inhibition was -3.78% (inactive).
With `CCOC(=O)N1CCC(N2C(=O)c3ccc(C(=O)Nc4ccc(F)cc4F)cc3C2=O)CC1` the inhibition was -5.69% (inactive).
In the case of `CCOC(=O)N1CCN(S(=O)(=O)c2ccc(C(=O)N(CCN(C)C)c3nc4c(C)cccc4s3)cc2)CC1`, the inhibition is reported as -14.4% (inactive).
In the case of `CC1=C(c2ccc(F)cc2)[N+](=O)C(C)(C)N1[O-]`, the inhibition is reported as -6.06% (inactive).
In the case of `Cc1ccc(C(C(=O)NC(C)(C)C)N(Cc2ccccc2)C(=O)c2snc(C(N)=O)c2N)o1` (stereo not given), the inhibition is reported as -7.23% (inactive).
For `COc1cc(/C=C2/C(=O)N(c3ccccc3)N=C2C)ccc1OS(=O)(=O)c1ccccc1`, the inhibition was 11% (inactive).
In the case of `COc1ccc(/C=C2/C(=O)N(c3ccccc3)N=C2C)cc1OC`, the inhibition is reported as 8.2% (inactive).
With `CCOC(=O)N1CCN(Cc2ccc3ccccc3c2)CC1` the inhibition was 9.89% (inactive).
With `O=C(Nc1cccn2ncnc12)C(Cl)Cl` the inhibition was 8.05% (inactive).
For `CCCCC(=O)Nc1cccn2ncnc12`, the inhibition was -5.05% (inactive).
With `Cc1ccc(/C=C2/SC(=S)N(CCC(=O)N3CCOCC3)C2=O)cc1` the inhibition was -5.59% (inactive).
In the case of `CCCCn1c(=N)n(CC(=O)c2ccc(OC)cc2)c2ccccc21`, the inhibition is reported as 2.91% (inactive).
In the case of `CCCn1c(=N)n(CC(=O)c2ccc(Cl)cc2)c2ccccc21`, the inhibition is reported as 20.9% (inactive).
In the case of `Cc1ccc(S(=O)(=O)NCc2ccc(C(=O)NCc3cccnc3)cc2)cc1`, the inhibition is reported as -0.01% (inactive).
For `Cc1cc(NC(=O)c2cc(-c3cccc(Cl)c3)on2)no1`, the inhibition was 4.25% (inactive).
For `O=C(NNS(=O)(=O)c1ccccc1[N+](=O)[O-])c1ccccc1[N+](=O)[O-]`, the inhibition was -1.87% (inactive).
In the case of `C=CCSC1=N/C(=C\c2ccc3c(c2)OCO3)C(=O)S1`, the inhibition is reported as 2.93% (inactive).
For `CCc1nc(N=C(N)N)nc2ccccc12`, the inhibition was -2.46% (inactive).
For `Cc1nc(N=C(N)N)nc2ccccc12`, the inhibition was 0.45% (inactive).
In the case of `Cc1cc(C2C(=O)c3ccccc3C2=O)c(C)c(C)c1C`, the inhibition is reported as 30.3% (inactive).
For `Cc1ccc(C2C(=O)c3ccccc3C2=O)cc1`, the inhibition was 7.43% (inactive).
With `CC(=O)NC12CC3CC(C1)CC(C(=O)N(C)CC(=O)Nc1cccc(F)c1)(C3)C2` the inhibition was 6.36% (inactive).
For `CC(NC(=O)c1cc(COc2c(F)cccc2F)on1)c1cnn(-c2ccccc2)c1` (stereo not given), the inhibition was 1.01% (inactive).
With `Cc1sc2ncnc(N3CCC(C(=O)N(C)CC(=O)Nc4ccccc4Cl)CC3)c2c1C` the inhibition was 67.4% (inactive).
With `CCCCn1c(N)c(N(CC(C)C)C(=O)C2CCN(c3ncnc4sc(C)c(C)c34)CC2)c(=O)[nH]c1=O` the inhibition was 54.4% (inactive).
For `CNC(=O)CSc1nnc(-c2ccco2)n1-c1cccc(C)c1C`, the inhibition was -8.51% (inactive).
For `O=C(Cc1ccc(F)cc1)NCCS(=O)(=O)N1CCN(c2ccccc2)CC1`, the inhibition was -9.43% (inactive).
With `COc1ccc(/C=C2\SC(=S)N(Cc3cccnc3)C2=O)cc1C` the inhibition was 12.2% (inactive).
For `CCOC(=O)C1CCN(S(=O)(=O)c2ccc(C)c(C)c2)CC1`, the inhibition was -5.37% (inactive).
For `Cc1ccc(S(=O)(=O)N2CCC(C(=O)OCC(=O)NCCc3ccccc3)CC2)cc1C`, the inhibition was 1.72% (inactive).
In the case of `COc1cccc(NC(=O)[C@H](Cc2ccccc2)NC(=O)[C@@H]2Cc3ccccc3CN2)c1`, the inhibition is reported as -7.04% (inactive).
With `O=C(Nc1ccc(C(F)(F)F)cc1-c1ccccc1)c1ccccc1` the inhibition was -5.73% (inactive).
In the case of `O=C(Nc1cnccn1)C1c2ccccc2Oc2ccccc21`, the inhibition is reported as -4.63% (inactive).
In the case of `CCOC(=O)c1c(C)[nH]c(C)c1C(=O)CN1C(=O)NC2(CCC(C)CC2)C1=O` (stereo not given), the inhibition is reported as -4.05% (inactive).
With `CCc1ccc2oc(-c3cc(N)ccc3O)nc2c1` the inhibition was -0.82% (inactive).
For `CCc1ccc2oc(-c3cc(N)cc(C)c3O)nc2c1`, the inhibition was 42.6% (inactive).
In the case of `O=C1c2cc(O)cc(O)c2C(=O)c2c1cc(O)c([C@@H](CO)CCO)c2O`, the inhibition is reported as -12.7% (inactive).
With `O=C(O)c1cc(O)c2c(c1)C(=O)c1cc(O)cc(O)c1C2=O` the inhibition was -5.47% (inactive).
In the case of `CCOc1ccccc1NC(=S)NC1CCCCC1`, the inhibition is reported as -19.5% (inactive).
With `CCc1nn(CC(=O)NCCN2CCN(C)CC2)c(=O)c2cc3c(OC)cccc3n12` the inhibition was 7.05% (inactive).
With `Cc1ccc(N=CC2=C(O)CC(c3ccco3)CC2=O)cc1` (stereo not given) the inhibition was -6.24% (inactive).
In the case of `CCc1ccc(N=CC2=C(O)CC(c3ccco3)CC2=O)cc1` (stereo not given), the inhibition is reported as 0.59% (inactive).
In the case of `Cc1cccc(C)c1NC(=O)C1NC(=O)CC1c1ccccc1` (stereo not given), the inhibition is reported as 17.9% (inactive).
In the case of `CCOc1ccc(C2/C(=C(/O)c3ccc(S(=O)(=O)N4CCCCC4)cc3)C(=O)C(=O)N2CCCOC)cc1OC` (stereo not given), the inhibition is reported as -12.5% (inactive).
In the case of `COc1ccc(N(C(C)C(=O)NN=C2CCCC2)S(C)(=O)=O)cc1` (stereo not given), the inhibition is reported as -2.55% (inactive).
With `Cc1ccc2cccc(Oc3ncnc4sc(C)c(C)c34)c2n1` the inhibition was 42% (inactive).
With `COc1ccc(-n2ccnc2)cc1` the inhibition was 1.26% (inactive).
For `COc1ccc2oc(C(=O)OCC(=O)Nc3cc(S(=O)(=O)N4CCOCC4)ccc3OC)c(C)c2c1`, the inhibition was 0.56% (inactive).
With `COc1ccccc1C(=O)NNC(=O)C(=O)NC(C)C` the inhibition was 61.6% (inactive).
With `Cc1ccc2nc(SCc3nc4c(cnn4-c4ccccc4)c(=O)[nH]3)[nH]c2c1` the inhibition was 0.73% (inactive).
For `Cc1ccc(-c2nc3ccccc3s2)cc1NC(=S)NC(=O)/C=C/c1ccco1`, the inhibition was -2.81% (inactive).
For `Cc1ccc(-c2nc3ccccc3o2)cc1NC(=S)NC(=O)/C=C/c1ccco1`, the inhibition was -10.3% (inactive).
With `CCOC(=O)[C@H]1[C@H]2COc3ccccc3[C@@H]2N2C(=O)c3cc(F)c(F)cc3NC(=O)[C@@]12C` the inhibition was -2.93% (inactive).
In the case of `CC(C)NS(=O)(=O)c1ccc(OCC(=O)NCC2CCCO2)c(Cl)c1` (stereo not given), the inhibition is reported as -3.59% (inactive).
With `COc1ccc(NC(=O)c2c(Cl)nc3ccccn23)cc1` the inhibition was 9.69% (inactive).
In the case of `CC(C)(C)c1ccc(C(=O)OCCNC(=O)c2c(Cl)nc3ccccn23)cc1`, the inhibition is reported as -5.57% (inactive).
In the case of `CSc1ccccc1C(=O)N1CCN(c2cccc(Cl)c2)CC1`, the inhibition is reported as -1.96% (inactive).
In the case of `O=S1(=O)CCC(n2ncc3c2/C(=C/c2ccccc2)CC3)C1` (stereo not given), the inhibition is reported as 4.34% (inactive).
With `Cn1c(CNC(=O)c2ccco2)nnc1SCC(=O)c1ccc(F)cc1` the inhibition was -2.19% (inactive).
In the case of `O=C(Nc1ccccc1)C1=C[C@H](C2CCCCC2)C[C@H](OCc2ccc(CO)cc2)O1`, the inhibition is reported as 8.7% (inactive).
With `O=C(Nc1ccccc1)C1=C[C@@H](C2CC2)C[C@@H](OCc2ccc(CO)cc2)O1` the inhibition was 5.14% (inactive).
For `Cc1ccccc1CN1CCN(C(=O)c2cc(-c3ccncc3)nc3ccccc23)CC1`, the inhibition was 12.1% (inactive).
With `O=C(c1cc(-c2ccncc2)nc2ccccc12)N1CCN(Cc2ccccc2)CC1` the inhibition was -9.48% (inactive).
In the case of `C[C@H]1CC[C@]2(O[C@H](CCO)C[C@H](O)[C@H]2O)O1`, the inhibition is reported as 3.36% (inactive).
For `O=C(Nc1cc(F)ccc1F)C1CCCO1` (stereo not given), the inhibition was -6.27% (inactive).
For `Cc1ccc(C(=O)Nc2ccc([N+](=O)[O-])cn2)o1`, the inhibition was -6.44% (inactive).
With `C=CCc1c(C)nc(SC)nc1Nc1ccc(C)cc1` the inhibition was 56% (inactive).
With `C=CCc1c(C)nc(SC)nc1Nc1ccc(C(=O)O)cc1` the inhibition was -7.64% (inactive).
With `Cc1cccc(C(=O)NCc2nnc(SCC(=O)N3CCN(c4ccccc4)CC3)n2C)c1` the inhibition was 0.25% (inactive).
With `CSc1ncc(C(=O)Nc2ccccc2C)c(C)n1` the inhibition was 58.1% (inactive).
In the case of `CSc1ncc(C(=O)Nc2ccccc2Cl)c(C)n1`, the inhibition is reported as 6.57% (inactive).
In the case of `Cc1ccc(NC(=O)COC(=O)CCn2c(C)csc2=O)cc1S(=O)(=O)N1CCOCC1`, the inhibition is reported as -2.47% (inactive).
With `O=[N+]([O-])c1ccc(Nc2ccc(Cl)cc2)nc1` the inhibition was 25.4% (inactive).
In the case of `O=C(O)c1ccc(Nc2ncc([N+](=O)[O-])cc2[N+](=O)[O-])cc1`, the inhibition is reported as 3.64% (inactive).
With `O=C(COC(=O)c1ccccc1Br)Nc1ccc2[nH]c(=O)[nH]c2c1` the inhibition was -0.67% (inactive).
With `Cc1ccc(C)c(-c2csc(NC(=O)C3=COCCO3)n2)c1` the inhibition was 65% (inactive).
For `CS(=O)(=O)c1ccccc1-c1nnc(NC(=O)C2=COCCO2)o1`, the inhibition was 0.09% (inactive).
With `Cc1c(NS(=O)(=O)c2cccc(C(=O)OCC(=O)N(C)C3CCCCC3)c2)c(=O)n(-c2ccccc2)n1C` the inhibition was -13.2% (inactive).
For `NC(=S)NCc1cccnc1`, the inhibition was -5.18% (inactive).
In the case of `CCOc1ccc(C(=O)NC(=S)NCc2cccnc2)cc1`, the inhibition is reported as -0.27% (inactive).
For `CCCOc1ccc(C(=O)NCc2cccnc2)cc1`, the inhibition was 1.16% (inactive).
In the case of `S=C(NCc1cccnc1)NCc1cccnc1`, the inhibition is reported as -1.16% (inactive).
